# Data taken from PubChem BioAssay (NCI).
# This is part of a sample that, as a whole, favours compounds with a hit. Of some 83,000 tested, about 20% had one in any assay.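 Assay: single dose, 48 h. Readout: percent growth (0 = no net growth; negative = cell death). Active: <10.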 A number with no mark means an inactive call. Activity calls are given as the source filed them.
# System: NCI-H322M lung
# Assay: NCI-60 one-dose screen, 48 h (100 = growth as untreated, 0 = no growth, -100 = all killed)
# Conditions: 10 µM unless noted
row,Compound,growth
1,Nc1cc2nc3ccccc3sc-2cc1=O,93.8%
2,COc1ccc(C(=O)/C=C/c2c(Cl)c3c(c(OC)c2Cl)OCC(=O)N3)cc1,79.8%
3,COc1cc(NCCCCN=C(N)NC(N)=NC(C)C)c2ncccc2c1,33.6%
4,CC/C=C\C[C@H](F)C/C=C1/C(=O)C=C[C@@H]1C/C=C\CCCC(=O)OC,45.5%
5,C=C(CN1CCN(c2cccc(C(F)(F)F)n2)CC1)c1ccc(C(=O)Nc2ccccc2N)cc1,45.8%
6,Cn1cc(-c2csc(-c3cn(C)c4ncccc34)n2)c2ccccc21,45.1%
7,COc1ccc2nc3cc(Cl)ccc3c(N3CCN(c4nccc(Nc5ccc(Cl)cc5)n4)CC3)c2c1,97.5%
8,CCN(CC)CCCC(C)N/C(=C1\C(=O)NC(=O)\C1=C(/NC(C)CCCN(CC)CC)c1cccc(OC)c1)c1cccc(OC)c1 (stereo unspecified),-49.6% (active)
9,CC(=O)C1=C(O)C=C2Oc3c(C(=O)/C=C/c4ccccc4)c(O)c(C)c(O)c3[C@]2(C)C1=O,31.5%
10,O=C1/C(=C/c2ccc(Cl)c(Cl)c2)CN(C(=O)CCN2CCC(=NO)CC2)C/C1=C\c1ccc(Cl)c(Cl)c1,-78.7% (active)
11,CCOC(=O)/C=C/C(=O)[C@H](CC(C)C)NC(=O)[C@H](Cc1ccccc1)NC(=O)OCc1ccccc1,103%
12,Cc1cc2cc3cc(C)c(N(C)C)cc3[n+](C)c2cc1N(C)C,25.4%
13,COC(=O)[C@@H]1CC[C@]2(C)[C@H](CC[C@@H]3O[C@@]32C)[C@@]1(C)CC(=O)c1ccoc1,102%
14,O=C(O)c1ccccc1Nc1cccc(S(F)(F)(F)(F)F)c1,101%
15,COc1ccc(C2c3ccc4ccccc4c3Oc3ncnc(N)c32)cc1 (stereo unspecified),88%
16,CN1CCN(Cc2ccc(NC(=O)c3cncc(C#Cc4cnc(N)c5cccnc45)c3)cc2C(F)(F)F)CC1,26.4%
17,COc1ccc(OCC(=O)Nc2ccc(-c3nc4ccccc4s3)cc2C)cc1,94.7%
18,Oc1ccc2c(=S)cc(-c3ccc(Br)cc3)oc2c1O,10.5%
19,O=C1CC(c2nc3ccccc3s2)CN1C1CCCCC1 (stereo unspecified),91.2%

row,Compound,growth
1,COc1cccc(-n2cc(-c3nc(Nc4cc(C)[nH]n4)c4ccccc4n3)nn2)c1,52.2%
2,CCN(CC)CC#CCOC(=O)[C@]1(C)CCC[C@@]2(C)[C@H]1CC(C=O)=C1C=C(C(C)C)CC[C@@H]12,94.5%
3,CC(=O)Nc1ccc2c(c1)c(NC(C)=O)nn2C(=O)Nc1ccc(Cc2ccccc2)cc1,75.1%
4,Cc1cc(Nc2nc(N3CCNCC3)nc3ccccc23)n[nH]1,91.1%
5,COC(=S)SCN(CSC(=S)OC)c1ccc(Cl)cc1,76.1%
6,CCN(CC)CCC(=O)Nc1ccc(Cn2nnc3c2C(=O)c2nnn(Cc4ccc(NC(=O)CCN(CC)CC)cc4)c2C3=O)cc1,-75.3% (active)
7,O=C(CCCCN1CCOCC1)Nc1ccc(Cn2nnc3c2C(=O)c2nnn(Cc4ccc(NC(=O)CCCCN5CCOCC5)cc4)c2C3=O)cc1,-89.3% (active)
8,COc1ccc(C(=O)c2sc3nc(-c4ccccc4OC)ccc3c2N)cc1OC,87.2%
9,O=C1C[C@H](N2C(=O)c3ccccc3S2(=O)=O)C2CO[C@@H]1O2,103%
10,CC(=O)C1=C(O)C=C2Oc3c(C(=O)/C=C/c4cc(C(F)(F)F)cc(C(F)(F)F)c4)c(O)c(C)c(O)c3[C@]2(C)C1=O,-44.8% (active)
11,CCN(CC)c1ccc(/C=C/C2=[N+](C)c3ccccc3C2(C)C)cc1,27.2%
12,c1ccc2c(Nc3cccc4ccccc34)cccc2c1,103%
13,CCCCCCCCCCCCCC(=O)C(C)N (stereo unspecified),53.5%
14,CCOC(=O)C(CC)n1c(=O)c2cc(OC)c(OC)cc2c2cnc3[nH]ccc3c21 (stereo unspecified),71%
15,O=C1C2CC=CCC2C(=O)N1CNc1ccc(Cl)cc1 (stereo unspecified),92.2%
16,Cc1ccc(SCN2CCN(c3cccc(Cl)c3)CC2)cc1,88.7%
17,Cc1nc2nc(N)nc(N)c2nc1C,95.1%
18,CSc1[nH]c2ncnc(N)c2c1C#N,82.9%
19,O=C(CN1CCOCC1)Nc1ccc(Cn2nnc3c2C(=O)c2nnn(Cc4ccc(NC(=O)CN5CCOCC5)cc4)c2C3=O)cc1,-3.02% (active)

# System: HOP-62 NSCLC
# Assay: as above
# Conditions: 10 µM unless noted
row,Compound,growth
1,Nc1cc2nc3ccccc3sc-2cc1=O,63.9%
2,COc1ccc(C(=O)/C=C/c2c(Cl)c3c(c(OC)c2Cl)OCC(=O)N3)cc1,21%
3,COc1cc(NCCCCN=C(N)NC(N)=NC(C)C)c2ncccc2c1,75.3%
4,CC/C=C\C[C@H](F)C/C=C1/C(=O)C=C[C@@H]1C/C=C\CCCC(=O)OC,-25.8% (active)
5,C=C(CN1CCN(c2cccc(C(F)(F)F)n2)CC1)c1ccc(C(=O)Nc2ccccc2N)cc1,20.6%
6,Cn1cc(-c2csc(-c3cn(C)c4ncccc34)n2)c2ccccc21,33.8%
7,COc1ccc2nc3cc(Cl)ccc3c(N3CCN(c4nccc(Nc5ccc(Cl)cc5)n4)CC3)c2c1,88.1%
8,CCN(CC)CCCC(C)N/C(=C1\C(=O)NC(=O)\C1=C(/NC(C)CCCN(CC)CC)c1cccc(OC)c1)c1cccc(OC)c1 (stereo unspecified),-6.86% (active)
9,CC(=O)C1=C(O)C=C2Oc3c(C(=O)/C=C/c4ccccc4)c(O)c(C)c(O)c3[C@]2(C)C1=O,37.3%
10,O=C1/C(=C/c2ccc(Cl)c(Cl)c2)CN(C(=O)CCN2CCC(=NO)CC2)C/C1=C\c1ccc(Cl)c(Cl)c1,-88.2% (active)
11,CCOC(=O)/C=C/C(=O)[C@H](CC(C)C)NC(=O)[C@H](Cc1ccccc1)NC(=O)OCc1ccccc1,108%
12,Cc1cc2cc3cc(C)c(N(C)C)cc3[n+](C)c2cc1N(C)C,30%
13,COC(=O)[C@@H]1CC[C@]2(C)[C@H](CC[C@@H]3O[C@@]32C)[C@@]1(C)CC(=O)c1ccoc1,95.1%
14,O=C(O)c1ccccc1Nc1cccc(S(F)(F)(F)(F)F)c1,88.4%
15,COc1ccc(C2c3ccc4ccccc4c3Oc3ncnc(N)c32)cc1 (stereo unspecified),45.1%
16,CN1CCN(Cc2ccc(NC(=O)c3cncc(C#Cc4cnc(N)c5cccnc45)c3)cc2C(F)(F)F)CC1,-0.449% (active)
17,COc1ccc(OCC(=O)Nc2ccc(-c3nc4ccccc4s3)cc2C)cc1,89.5%
18,Oc1ccc2c(=S)cc(-c3ccc(Br)cc3)oc2c1O,28.7%
19,O=C1CC(c2nc3ccccc3s2)CN1C1CCCCC1 (stereo unspecified),93.2%

row,Compound,growth
1,COc1cccc(-n2cc(-c3nc(Nc4cc(C)[nH]n4)c4ccccc4n3)nn2)c1,50.2%
2,CCN(CC)CC#CCOC(=O)[C@]1(C)CCC[C@@]2(C)[C@H]1CC(C=O)=C1C=C(C(C)C)CC[C@@H]12,74.8%
3,CC(=O)Nc1ccc2c(c1)c(NC(C)=O)nn2C(=O)Nc1ccc(Cc2ccccc2)cc1,44.3%
4,Cc1cc(Nc2nc(N3CCNCC3)nc3ccccc23)n[nH]1,109%
5,COC(=S)SCN(CSC(=S)OC)c1ccc(Cl)cc1,76.9%
6,CCN(CC)CCC(=O)Nc1ccc(Cn2nnc3c2C(=O)c2nnn(Cc4ccc(NC(=O)CCN(CC)CC)cc4)c2C3=O)cc1,-34.5% (active)
7,O=C(CCCCN1CCOCC1)Nc1ccc(Cn2nnc3c2C(=O)c2nnn(Cc4ccc(NC(=O)CCCCN5CCOCC5)cc4)c2C3=O)cc1,-59.1% (active)
8,COc1ccc(C(=O)c2sc3nc(-c4ccccc4OC)ccc3c2N)cc1OC,95.3%
9,O=C1C[C@H](N2C(=O)c3ccccc3S2(=O)=O)C2CO[C@@H]1O2,92.6%
10,CC(=O)C1=C(O)C=C2Oc3c(C(=O)/C=C/c4cc(C(F)(F)F)cc(C(F)(F)F)c4)c(O)c(C)c(O)c3[C@]2(C)C1=O,-52.6% (active)
11,CCN(CC)c1ccc(/C=C/C2=[N+](C)c3ccccc3C2(C)C)cc1,13.8%
12,c1ccc2c(Nc3cccc4ccccc34)cccc2c1,56.3%
13,CCCCCCCCCCCCCC(=O)C(C)N (stereo unspecified),22.3%
14,CCOC(=O)C(CC)n1c(=O)c2cc(OC)c(OC)cc2c2cnc3[nH]ccc3c21 (stereo unspecified),73.8%
15,O=C1C2CC=CCC2C(=O)N1CNc1ccc(Cl)cc1 (stereo unspecified),86.4%
16,Cc1ccc(SCN2CCN(c3cccc(Cl)c3)CC2)cc1,114%
17,Cc1nc2nc(N)nc(N)c2nc1C,88.6%
18,CSc1[nH]c2ncnc(N)c2c1C#N,94.9%
19,O=C(CN1CCOCC1)Nc1ccc(Cn2nnc3c2C(=O)c2nnn(Cc4ccc(NC(=O)CN5CCOCC5)cc4)c2C3=O)cc1,-38.6% (active)
